Results filed as inconclusive are left out. Entries that show only a call come without a potency. The source holds several records for some structures; these can differ, active in one and inactive in another. Calls of active or inactive are those of the source. The call rests on the fitted dose curve.
Target: Vitamin D3 receptor (Homo sapiens) (UniProt P11473)
Assay: qHTS assay for small molecule antagonists of vitamin D receptor signaling (AID 588541)
Settings: HEK293T VDR-UAS-bla, beta-lactamase ratio, antagonist mode; series mostly up to 76.7 µM
Excerpt: NIH Chemical Genomics Center [NCGC]
U.S. Environmental Protection Agency [EPA]
National Institutes of Environmental Health Sciences [NIEHS]
National Toxicology Program [NTP]
The Vitamin D receptor (VDR) is a member of nuclear hormone receptor superfamily and it plays a critical role in calcium homeostasis and bone metabolism. It plays a role in inducing cell differentiation, inhibiting cell growth and in thrombogenicity. So, VDR that mediates these effects represents a pharmacological target in prevention and treatment of hyperproliferative malignancies, such as cancer and psoriasis, cardiovascular, immunological, inflammatory and renal diseases etc.
NCGC Assay Protocol Summary
Using a beta-lactamase reporter-gene under control of Vitamin D receptor (VDR) response element, a cell-based assay [GeneBLAzer (VDR -UAS-bla assay developed by Invitrogen] was used to measure VDR ligands signaling. GeneBLAzer VDR -UAS-bla HEK293T cells were used with assay medium containing 2% charcoal-stripped FBS. The assay was performed in clear bottom black Greiner 1536-well plates. Library compounds were measured for their ability to inhibit the reporter gene activity. Compounds were screened in a titration series in 1536-well format. The fluorescence intensity (405 nm excitation, 460/530 nm emission) was measured using an EnVision plate reader. Data was normalized relative to 1-alpha,25-Dihydroxy vitaminD3 control (50 nM, 100%) and DMSO only wells (basal, 0%). Concentration-response titration points for each compound were fitted to the Hill equation yielding concentrations of half-maximal inhibition (IC50) and maximal response (efficacy) values.
qHTS protocol for VDR beta-lactamase assay in antagonist mode
[Step] [Parameter] [Value] [Description]
1. Reagent; 5 uL; 2000 cells/well
2. Incubation; 37 C for 5 hrs
4. Controls (DMSO); 23 nL,
5. Agonist (Stimulator); 1uL; 1-alpha,25-Dihydroxy vitaminD3 at 50 nM and 3 nM final concentrations
6. Incubation; 37 C for 16 hrs
7. Detection reagent; 1 uL of CCF4-dye
8. Incubation; RT for 2 hrs
9. Detection; Fluorescence; Envision plate reader

Sequence of Vitamin D3 receptor (Homo sapiens) (P11473 whole entry, looked up): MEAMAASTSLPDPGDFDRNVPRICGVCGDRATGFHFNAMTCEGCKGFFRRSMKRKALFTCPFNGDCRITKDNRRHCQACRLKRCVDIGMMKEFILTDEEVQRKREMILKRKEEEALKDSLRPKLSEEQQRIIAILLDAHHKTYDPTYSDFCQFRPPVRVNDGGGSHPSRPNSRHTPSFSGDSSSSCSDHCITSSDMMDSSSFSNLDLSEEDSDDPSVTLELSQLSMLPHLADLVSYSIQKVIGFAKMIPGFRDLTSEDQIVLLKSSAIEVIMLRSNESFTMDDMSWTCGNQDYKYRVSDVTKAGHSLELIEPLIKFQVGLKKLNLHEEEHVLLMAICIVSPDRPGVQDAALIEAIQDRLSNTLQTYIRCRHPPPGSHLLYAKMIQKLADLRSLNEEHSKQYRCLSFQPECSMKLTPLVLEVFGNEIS

SMILES | Potency
O=c1[nH]ncc2ccccc12 | inactive
COc1cc(-c2ccc(N=C=O)c(OC)c2)ccc1N=C=O | inactive
O=[N+]([O-])c1ccccc1Nc1ccccc1 | inactive
Nc1ccc(N)c(Cl)c1 | inactive
Oc1cc(Cl)cc(Cl)c1Cl | inactive
Nc1ccc(-c2ccc(N)c(O)c2)cc1O | inactive
C=CC(=O)OCCCCCCOC(=O)C=C | 31.6 µM (active) and inactive
CCN(CC)c1ccc(N)cc1 | inactive
O=[N+]([O-])c1cc(Cl)c(Cl)c(Cl)c1Cl | inactive
CN(C)c1ccc(Cc2ccc(N(C)C)cc2)cc1 | inactive
O=C1OC(=O)c2ccccc21 | inactive
c1cc2c3c(c1)ccc1cccc(c13)C2 | inactive
O=[N+]([O-])c1cccc(I)c1 | inactive
O=C(OCc1ccccc1)c1ccccc1O | inactive
CCNC(=S)NCC | inactive
CCCCCCCCC1CO1 (stereo not given) | inactive
CCCCCCN | inactive
O=C1c2ccccc2C(=O)C1(O)O | inactive
CC/C=C/C/C=C/C/C=C/CCCCCCCC(=O)OCC | inactive
Cc1c(N)cccc1Cl | inactive

SMILES | Potency
c1ccc(CSCc2ccccc2)cc1 | inactive
COc1ccc([N+](=O)[O-])cc1N | inactive
Brc1ccc(-c2ccccc2)cc1 | inactive
Nc1cc([N+](=O)[O-])ccc1O | inactive
c1ccc(COCc2ccccc2)cc1 | inactive
Brc1cc(Br)c(Oc2cc(Br)c(Br)cc2Br)cc1Br | inactive
Clc1nc2ccccc2nc1Cl | inactive
Cc1cc(-c2ccc(N=Nc3cc(S(=O)(=O)O)c4ccccc4c3N)c(C)c2)ccc1N=Nc1cc(S(=O)(=O)O)c2ccccc2c1N | inactive
Cc1ccc(N)cc1[N+](=O)[O-] | inactive
CCOC(=O)C1OC1c1ccccc1 (stereo not given) | inactive
CC(=O)c1ccc(Cl)c(Cl)c1Cl | inactive
CCCCCCCCOc1ccc(C(=O)O)cc1 | inactive
CC(C)(C)C(=O)C1C(=O)c2ccccc2C1=O | inactive
c1ccncc1 | inactive
O=[N+]([O-])c1ccc(F)cc1F | inactive
O=[N+]([O-])c1cc(N(CCO)CCO)ccc1NCCO | inactive
c1ccc(SCCSc2ccccc2)cc1 | inactive
N[C@@H](Cc1ccccc1)C(=O)O | inactive
NC(=O)Nc1nc2ccccc2[nH]1 | inactive
Cc1ccc(S(N)(=O)=O)cc1 | inactive

Reference: PubChem BioAssay (NCATS)
